The text below walks through data of PubChem BioAssay (EPA / NIEHS).

Assay [1] concerns the target THRB (gene 7068) (UniProt P10828). The assay can be described thus: TOX21_TRB_BLA_Agonist_Followup_ratio: Tox21 Thyroid Hormone Receptor beta Agonism Beta-lactamase (BLA) Follow-Up Assay, Ratio (AID 2283954). In outline: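 Human TRβ LBD–GAL4 DBD fusion in GeneBLAzer UAS-bla HEK293T cells; 11 concentrations in triplicate, 18 h at 37°C/5% CO2, T3 as agonist control. CCF4-AM substrate 2 h at room temperature; 460:530 nm ratio fitted for gain of signal versus DMSO.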

The target is the same in assay [2]. The assay can be described thus: TOX21_TRB_COA_Agonist_Followup_ratio: Tox21 Thyroid Hormone Receptor beta Agonism through Coactivator Recruitment Follow-Up Assay, Ratio (AID 2283963; active means hit-call score of the fitted dose curve at least 0.9, where 1 is the maximum; inactive means score below 0.9). The method, boiled down: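 First, the GST-fused TRβ ligand-binding domain (5.0 nM) was incubated with test compound in 0.10% BSA. Next, fluorescein-tagged SRC-2 peptide (200 nM) and terbium anti-GST antibody (2 nM) were added. Finally, TR-FRET emission ratios were normalized against DMSO and T3 controls.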

Assay [3] has as its target Retinoic acid receptor RXR-alpha (Homo sapiens) (UniProt P19793). In words: TOX21_TR_RXR_BLA_Agonist_Followup_ratio: Tox21 Thyroid Hormone Receptor beta Retinoid X Receptor alpha (RXRa) Agonism Beta-lactamase (BLA) Follow-Up Assay, Ratio (AID 2283968). In outline: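 HEK293T RXRa-bla, qHTS; cpd 11-pt conc. in triplicate, 16 h 37C/5% CO2; CCF4-AM 2 h RT; ratio 460:530 nm; agonist direction vs DMSO; 9-cis retinoic acid as positive control.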

A short description of assay [4]: TOX21_TR_RXR_BLA_Agonist_Followup_viability: Viability Assessment in the Tox21 Thyroid Hormone Receptor beta Retinoid X Receptor alpha (RXRa) Agonism Beta-lactamase (BLA) Follow-Up Assay (AID 2283970). The method, boiled down:
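Cells: HEK293T RXRa-UAS-bla, 2,500/well; medium phenol red-free DMEM + 2% charcoal-stripped FBS; 16h, 37C/5% CO2; qHTS concentration series. Read: CellTiter-Glo luminescence (ATP); bidirectional fit, DMSO = baseline.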

The target in assay [5] is human Neurokinin, NK2 Receptor, TACR2 (gene 6865) (UniProt P21452). The assay can be described thus: NVS_GPCR_hNK2: NovaScreen (NVS) G Protein-Coupled Receptor Assay for human Neurokinin, NK2 Receptor (AID 2283278).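 Further: actives reduce bound radioligand signal relative to DMSO baseline.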 In outline: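 Filter-based scintillation counting measured radioligand bound to receptor extracted from CHO cells, 4 hours after compound addition. Chemicals screened first at 25 uM in duplicate, with actives retested in concentration series relative to DMSO.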

Assay [6] addresses human Opioid Receptor Mu (Opiate Mu), OPRM1 (gene 4988) (UniProt P35372). In words: NVS_GPCR_hOpiate_mu: NovaScreen (NVS) G Protein-Coupled Receptor Assay for human Opioid Receptor Mu (Opiate Mu) (AID 2283290).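 Further: hits lower bound tracer signal versus DMSO meaning displacement of the ligand.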 The method, boiled down: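 CHO-derived receptor protein, cell-free; radioligand displacement, filtration + scintillation counting, read at 2.5 h. DMSO = negative control/baseline. Primary: 25 uM single conc, duplicate; secondary: concentration series.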

Assay [7] is described as follows: TAMU_HCS_1.5hr_SingleDonor1434_Cytotoxicity: Cytotoxicity Assessment using High-content Screening (HCS) Fluorescent Imaging for the Texas A&M University (TAMU) 1.5-hr Human Induced Pluripotent Stem Cell (iPSC)-derived Cardiotoxicity Assay (AID 2284234). In outline:
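Human iPSC-derived cardiomyocytes dosed at 0.2, 1, 10, 100 uM final (0.5% DMSO) for 90 min at 37 C. Hoechst 33342-stained nuclei counted by 10x high-content imaging; POD is EC10, a 10% drop in total cell count versus DMSO.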

Assay [8] has as its target human AKT serine/threonine Kinase 1 (AKT1), AKT1 (gene 207) (UniProt P31749). In words: NVS_ENZ_hAKT1: NovaScreen (NVS) Enzymatic Assay for human AKT serine/threonine Kinase 1 (AKT1) (AID 2283138). The method, boiled down: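 Recombinant AKT1, specific substrate, cell-free; 1 h; fluorescence intensity/electrophoretic mobility shift. Duplicate single-point 25 uM, then singleton CRC max 50 uM. DMSO = negative control/baseline; signal loss = inhibition.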

The target in the next assay is CDK2 (gene 1017) (UniProt P24941). The assay can be described thus: NVS_ENZ_hCDK2: NovaScreen (NVS) Enzymatic Assay for human Cyclin-Cependent Kinase 2 (CDK2) (AID 2283144). In outline:
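Cell-free recombinant human CDK2 with fluorescent substrate, product separated by electrophoretic mobility shift; 1 hr read. Primary screen at 25 uM in duplicate, actives retested in concentration-response up to 50 uM; loss of signal versus DMSO.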

Assay [9] deals with human Casein Kinase 1-delta (CK1D), CSNK1D (gene 1453) (UniProt P48730). In words: NVS_ENZ_hCK1D: NovaScreen (NVS) Enzymatic Assay for human Casein Kinase 1-delta (CK1D) (AID 2283148). In outline:
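Recombinant human CK1-delta, cell-free; fluorescent substrate with electrophoretic mobility-shift separation of product, read 1 h after dosing. Single 25 uM duplicate screen, then concentration-response up to 50 uM; loss of signal vs DMSO.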

For assay [10], the target named is human Colony Stimulating Factor 1 Receptor (CSF1R), CSF1R (gene 1436) (UniProt P07333). The assay can be described thus: NVS_ENZ_hCSF1R: NovaScreen (NVS) Enzymatic Assay for human Colony Stimulating Factor 1 Receptor (CSF1R) (AID 2283150). The method, boiled down: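 Cell-free recombinant human CSF1R kinase with fluorescent substrate, product separated by electrophoretic mobility shift; read 1 h after dosing. Primary screen at 25 uM in duplicate, actives then in concentration-response up to 50 uM, relative to DMSO.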

The target of assay [11] is human Fibroblast Growth Factor Receptor 1 (FGFR1), FGFR1 (gene 2260) (UniProt P11362). In words: NVS_ENZ_hFGFR1: NovaScreen (NVS) Enzymatic Assay for human Fibroblast Growth Factor Receptor 1 (FGFR1) (AID 2283159). The method, boiled down: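 Cell-free recombinant kinase with fluorescent substrate, product separated by electrophoretic mobility shift; read 1 hour after dosing, loss of signal relative to DMSO. Initial screen in duplicate at 25 uM, actives followed in concentration series.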

In assay [12] the target is human FYN Proto-Oncogene, Src family Tyrosine Kinase (Fyn), FYN (gene 2534) (UniProt P06241). The assay can be described thus: NVS_ENZ_hFyn: NovaScreen (NVS) Enzymatic Assay for human FYN Proto-Oncogene, Src family Tyrosine Kinase (Fyn) (AID 2283161). The method, boiled down:
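Recombinant enzyme with fluorescent substrate, product separated by electrophoretic mobility shift; read 1 h after dosing. Duplicate 25 uM single-point screen, actives retested in concentration series; loss of signal vs DMSO.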

Assay [13] has as its target Tyrosine-protein phosphatase non-receptor type 11 (Homo sapiens) (UniProt Q06124). In words: NVS_ENZ_hPTPN11: NovaScreen (NVS) Enzymatic Assay for human Protein Tyrosine Phosphatase Non-receptor Type 11 (PTPN11) (AID 2283202). In outline: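 Recombinant human PTPN11 activity on a fluorescent substrate, with substrate/product separated by electrophoretic mobility shift; read 0.5 h after dosing, loss of signal vs DMSO. Duplicate 25 uM screen, then concentration-response up to 50 uM.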

Assay [14] deals with Tyrosine-protein phosphatase non-receptor type 13 (Homo sapiens) (UniProt Q12923). In words: NVS_ENZ_hPTPN13: NovaScreen (NVS) Enzymatic Assay for human Protein Tyrosine Phosphatase Non-receptor Type 13 (PTPN13) (AID 2283205). In outline: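 Cell-free assay of recombinant human PTPN13 with a fluorescent substrate, product separated by electrophoretic mobility shift and read 0.5 h after dosing. Primary screen at 25 uM in duplicate, then concentration-response up to 50 uM. Loss of signal fitted against DMSO.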

Assay [15] has as its target human Protein Tyrosine Phosphatase Non-receptor Type 2 (PTPN2), PTPN2 (gene 5771) (UniProt P17706). In words: NVS_ENZ_hPTPN2: NovaScreen (NVS) Enzymatic Assay for human Protein Tyrosine Phosphatase Non-receptor Type 2 (PTPN2) (AID 2283207). In outline:
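Cell-free recombinant enzyme with fluorescent substrate, product separated by electrophoretic mobility shift; read 1 h after dosing. Primary screen single concentration (25 uM) in duplicate; actives followed in concentration series; loss of signal versus DMSO.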

Assay [16] has as its target human Protein Tyrosine Phosphatase Receptor Type M (PTPRM), PTPRM (gene 5797) (UniProt P28827). The assay can be described thus: NVS_ENZ_hPTPRM: NovaScreen (NVS) Enzymatic Assay for human Protein Tyrosine Phosphatase Receptor Type M (PTPRM) (AID 2283215). In outline: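 Cell-free recombinant PTPRM with fluorogenic substrate; product separated from substrate by electrophoretic mobility shift and read by fluorescence, 1.33 h after dosing. Primary screen single concentration (25 uM) in duplicate; actives retested in concentration series; loss of signal versus DMSO.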

Assay [17] deals with human Vascular Endothelial Growth Factor Receptor 2 (VEGFR2), KDR (gene 3791) (UniProt P35968). The assay can be described thus: NVS_ENZ_hVEGFR2: NovaScreen (NVS) Enzymatic Assay for human Vascular Endothelial Growth Factor Receptor 2 (VEGFR2) (AID 2283230). The method, boiled down: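 Cell-free recombinant VEGFR2 kinase, fluorescent substrate with electrophoretic mobility-shift separation; read 1 h after dosing. Screened at 25 uM in duplicate, hits to concentration-response up to 50 uM; loss-of-signal versus DMSO.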

Assay [18] concerns the target rat Constitutive Nitric Oxide Synthase (CNOS), Nos1 (gene 24598) (UniProt P29476). In words: NVS_ENZ_rCNOS: NovaScreen (NVS) Enzymatic Assay for rat Constitutive Nitric Oxide Synthase (CNOS) (AID 2283236). In outline: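 Enzyme activity in rat brain membrane preparation, read 1 h after dosing by filter-based radiometric scintillation counting. Primary screen in duplicate at 25 uM; actives (e.g., ≥30% inhibition) then run in concentration-response up to 50 uM.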

Read-out in assay [19]: Fatty Acid-Binding Protein 1 (FABP1), FABP1 (gene 2168)
In words: LTEA_HepaRG_FABP1: Life Technologies and Expression Analysis (LTEA) Assay for Fatty Acid-Binding Protein 1 (FABP1) using HepaRG (AID 2283494; active means hit-call score of the fitted dose curve at least 0.9, where 1 is the maximum; inactive means score below 0.9). To be noted: mRNA level, 48 h; actives raise or lower the signal. The method, boiled down: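 HepaRG, 48 h post-plating switched to serum-free induction medium, then dosed 48 h (duplicate, 8 pts, ≤100 uM, 0.5% DMSO). RNA → Fluidigm TaqMan qRT-PCR, FABP1 normed to ACTB/GAPDH/POLR2A. Bidirectional curve fit vs DMSO.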

Records with an inconclusive call do not appear. Calls of active or inactive are those of the source. How the source made its calls, unless noted: active means hit-call score of the fitted dose curve at least 0.9, where 1 is the maximum; inconclusive means response in the unintended direction; inactive means score below 0.9.

Sequence of THRB (gene 7068) (P10828 whole entry, looked up, the tested form may be a part): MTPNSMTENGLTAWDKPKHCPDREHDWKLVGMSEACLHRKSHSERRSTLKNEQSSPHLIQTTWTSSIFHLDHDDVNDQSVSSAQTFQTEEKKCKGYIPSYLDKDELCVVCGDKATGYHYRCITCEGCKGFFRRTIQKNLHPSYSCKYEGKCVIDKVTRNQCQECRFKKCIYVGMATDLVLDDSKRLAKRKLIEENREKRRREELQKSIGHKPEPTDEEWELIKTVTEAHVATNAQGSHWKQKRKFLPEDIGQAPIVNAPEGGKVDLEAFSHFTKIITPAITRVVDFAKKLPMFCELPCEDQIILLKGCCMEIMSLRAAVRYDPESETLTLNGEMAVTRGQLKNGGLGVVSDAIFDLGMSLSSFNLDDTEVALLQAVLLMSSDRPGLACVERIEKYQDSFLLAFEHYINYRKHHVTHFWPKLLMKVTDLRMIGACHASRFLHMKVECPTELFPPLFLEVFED
Sequence of human Casein Kinase 1-delta (CK1D), CSNK1D (gene 1453) (P48730 whole entry, looked up): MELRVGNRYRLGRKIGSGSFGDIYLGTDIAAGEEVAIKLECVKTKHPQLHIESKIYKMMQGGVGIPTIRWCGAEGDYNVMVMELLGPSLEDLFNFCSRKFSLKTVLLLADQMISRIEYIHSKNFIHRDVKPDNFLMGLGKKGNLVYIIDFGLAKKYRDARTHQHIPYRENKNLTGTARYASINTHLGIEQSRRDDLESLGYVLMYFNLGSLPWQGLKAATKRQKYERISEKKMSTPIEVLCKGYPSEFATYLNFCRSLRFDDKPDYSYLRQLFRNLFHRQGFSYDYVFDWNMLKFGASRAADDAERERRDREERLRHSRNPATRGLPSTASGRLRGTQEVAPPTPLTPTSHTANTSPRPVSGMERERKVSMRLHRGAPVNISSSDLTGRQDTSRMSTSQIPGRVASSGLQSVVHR
Sequence of human Vascular Endothelial Growth Factor Receptor 2 (VEGFR2), KDR (gene 3791) (P35968 whole entry, looked up): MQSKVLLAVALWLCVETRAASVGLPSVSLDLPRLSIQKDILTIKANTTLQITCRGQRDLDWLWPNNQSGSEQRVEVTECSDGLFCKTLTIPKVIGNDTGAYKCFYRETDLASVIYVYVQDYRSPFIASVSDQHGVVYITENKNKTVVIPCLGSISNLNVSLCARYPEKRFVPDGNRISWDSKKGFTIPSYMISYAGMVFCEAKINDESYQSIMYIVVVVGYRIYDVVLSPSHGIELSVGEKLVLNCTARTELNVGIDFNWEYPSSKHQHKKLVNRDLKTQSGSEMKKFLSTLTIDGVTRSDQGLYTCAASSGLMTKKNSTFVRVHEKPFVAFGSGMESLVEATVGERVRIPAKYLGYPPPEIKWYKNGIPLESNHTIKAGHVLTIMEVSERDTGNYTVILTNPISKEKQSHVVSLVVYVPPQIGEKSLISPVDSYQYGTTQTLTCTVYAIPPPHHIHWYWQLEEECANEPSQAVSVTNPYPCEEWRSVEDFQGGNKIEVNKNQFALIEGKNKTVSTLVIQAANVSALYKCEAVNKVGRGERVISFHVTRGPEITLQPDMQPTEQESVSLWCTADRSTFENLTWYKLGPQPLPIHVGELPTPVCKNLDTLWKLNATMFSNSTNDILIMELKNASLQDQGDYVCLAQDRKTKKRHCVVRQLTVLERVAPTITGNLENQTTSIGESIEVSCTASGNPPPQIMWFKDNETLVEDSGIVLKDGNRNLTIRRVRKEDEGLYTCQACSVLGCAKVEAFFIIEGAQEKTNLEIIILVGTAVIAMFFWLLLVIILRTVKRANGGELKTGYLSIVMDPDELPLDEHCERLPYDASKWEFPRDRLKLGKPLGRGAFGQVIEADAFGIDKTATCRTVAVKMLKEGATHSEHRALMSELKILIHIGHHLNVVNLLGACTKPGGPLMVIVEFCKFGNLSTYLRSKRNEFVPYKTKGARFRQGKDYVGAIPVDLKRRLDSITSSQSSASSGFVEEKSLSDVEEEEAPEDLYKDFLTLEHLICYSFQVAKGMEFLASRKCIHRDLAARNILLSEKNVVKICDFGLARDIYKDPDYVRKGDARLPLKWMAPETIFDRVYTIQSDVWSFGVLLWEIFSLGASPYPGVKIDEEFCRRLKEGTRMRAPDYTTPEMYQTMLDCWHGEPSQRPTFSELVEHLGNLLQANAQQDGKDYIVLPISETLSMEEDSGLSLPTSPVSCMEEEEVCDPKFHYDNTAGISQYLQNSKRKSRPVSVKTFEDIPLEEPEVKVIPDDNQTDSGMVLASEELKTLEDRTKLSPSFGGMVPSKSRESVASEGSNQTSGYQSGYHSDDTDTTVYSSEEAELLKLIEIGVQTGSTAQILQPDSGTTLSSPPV
Sequence of Tyrosine-protein phosphatase non-receptor type 11 (Homo sapiens) (Q06124 whole entry, looked up): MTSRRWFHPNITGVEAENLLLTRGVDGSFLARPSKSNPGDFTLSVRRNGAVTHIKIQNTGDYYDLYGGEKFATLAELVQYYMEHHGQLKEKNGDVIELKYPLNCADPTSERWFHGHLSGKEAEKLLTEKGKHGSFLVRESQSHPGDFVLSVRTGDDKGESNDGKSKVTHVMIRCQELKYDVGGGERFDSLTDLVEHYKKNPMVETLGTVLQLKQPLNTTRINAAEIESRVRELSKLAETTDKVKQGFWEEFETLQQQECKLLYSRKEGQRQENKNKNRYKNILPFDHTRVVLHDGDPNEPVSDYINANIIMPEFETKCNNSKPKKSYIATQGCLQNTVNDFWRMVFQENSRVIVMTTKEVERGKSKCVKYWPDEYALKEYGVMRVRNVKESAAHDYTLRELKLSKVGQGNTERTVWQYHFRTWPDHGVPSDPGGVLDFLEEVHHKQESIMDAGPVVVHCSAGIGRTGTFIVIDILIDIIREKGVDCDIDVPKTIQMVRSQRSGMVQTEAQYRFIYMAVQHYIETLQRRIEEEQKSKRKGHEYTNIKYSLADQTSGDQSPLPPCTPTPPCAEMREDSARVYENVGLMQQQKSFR
Sequence of Retinoic acid receptor RXR-alpha (Homo sapiens) (P19793 whole entry, looked up): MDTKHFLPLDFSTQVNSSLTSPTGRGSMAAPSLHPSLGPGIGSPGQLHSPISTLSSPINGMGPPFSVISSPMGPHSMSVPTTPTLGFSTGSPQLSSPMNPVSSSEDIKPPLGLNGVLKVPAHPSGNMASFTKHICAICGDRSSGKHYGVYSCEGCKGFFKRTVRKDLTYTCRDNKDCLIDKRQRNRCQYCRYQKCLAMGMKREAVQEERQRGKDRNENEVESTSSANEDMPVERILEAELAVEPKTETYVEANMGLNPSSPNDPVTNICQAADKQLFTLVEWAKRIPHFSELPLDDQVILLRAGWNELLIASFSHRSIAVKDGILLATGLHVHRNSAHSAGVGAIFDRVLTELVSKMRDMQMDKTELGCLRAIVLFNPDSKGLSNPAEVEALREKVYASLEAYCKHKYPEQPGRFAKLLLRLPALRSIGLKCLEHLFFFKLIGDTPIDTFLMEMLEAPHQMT
Sequence of rat Constitutive Nitric Oxide Synthase (CNOS), Nos1 (gene 24598) (P29476 whole entry, looked up): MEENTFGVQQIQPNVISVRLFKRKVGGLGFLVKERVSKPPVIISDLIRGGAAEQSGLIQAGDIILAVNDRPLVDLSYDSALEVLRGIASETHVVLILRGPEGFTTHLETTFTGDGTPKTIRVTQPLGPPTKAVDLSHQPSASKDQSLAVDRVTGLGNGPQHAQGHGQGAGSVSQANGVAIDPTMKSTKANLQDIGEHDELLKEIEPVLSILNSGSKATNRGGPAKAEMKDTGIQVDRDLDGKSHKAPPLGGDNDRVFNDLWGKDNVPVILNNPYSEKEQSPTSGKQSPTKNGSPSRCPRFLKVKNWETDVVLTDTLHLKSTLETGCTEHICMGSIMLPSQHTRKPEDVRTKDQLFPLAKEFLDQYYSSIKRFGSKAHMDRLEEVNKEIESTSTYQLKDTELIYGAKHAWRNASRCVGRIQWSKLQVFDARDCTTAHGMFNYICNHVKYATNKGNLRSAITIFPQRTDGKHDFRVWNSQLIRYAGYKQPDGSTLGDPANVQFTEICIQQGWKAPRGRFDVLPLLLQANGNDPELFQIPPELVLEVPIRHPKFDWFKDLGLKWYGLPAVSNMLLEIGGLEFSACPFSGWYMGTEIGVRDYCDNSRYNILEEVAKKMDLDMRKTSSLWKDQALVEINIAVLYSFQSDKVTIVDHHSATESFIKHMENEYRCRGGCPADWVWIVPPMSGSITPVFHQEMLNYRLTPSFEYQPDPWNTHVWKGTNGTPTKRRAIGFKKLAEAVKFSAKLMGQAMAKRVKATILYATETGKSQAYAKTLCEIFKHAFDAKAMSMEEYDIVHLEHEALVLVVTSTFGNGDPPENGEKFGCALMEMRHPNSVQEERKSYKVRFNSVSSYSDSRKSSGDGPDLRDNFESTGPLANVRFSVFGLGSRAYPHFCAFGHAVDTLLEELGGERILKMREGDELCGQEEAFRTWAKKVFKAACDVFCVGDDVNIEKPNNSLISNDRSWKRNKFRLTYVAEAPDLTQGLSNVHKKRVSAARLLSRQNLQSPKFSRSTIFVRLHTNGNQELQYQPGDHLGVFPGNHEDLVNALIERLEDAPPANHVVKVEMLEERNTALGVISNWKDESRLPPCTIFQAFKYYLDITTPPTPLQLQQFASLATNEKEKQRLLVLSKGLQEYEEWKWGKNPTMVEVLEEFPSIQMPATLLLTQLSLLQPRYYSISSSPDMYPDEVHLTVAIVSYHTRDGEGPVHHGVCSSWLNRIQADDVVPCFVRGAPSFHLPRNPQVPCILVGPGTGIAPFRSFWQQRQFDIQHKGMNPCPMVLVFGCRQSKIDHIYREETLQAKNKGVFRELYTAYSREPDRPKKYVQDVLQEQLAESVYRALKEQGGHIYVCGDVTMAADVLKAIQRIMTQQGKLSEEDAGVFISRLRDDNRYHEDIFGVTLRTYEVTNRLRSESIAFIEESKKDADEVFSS

Turning to `CC(C)CCCCCCCOC(=O)c1ccccc1C(=O)OCCCCCCCC(C)C`, the outcome (with THRB (gene 7068) [1]; in the assay with THRB (gene 7068) [2]; in [3]; in [4]) was inactive.
One may read the AC50 as the concentration at which the activity in the assay is half-maximal. Turning to `O=C1C=CC(=O)C=C1`, the AC50 was 0.927 µM (active) in assay [5] and 9.86 µM (active) in assay [6]. In addition, the compound was classed as inactive in [7].
As to `O=[N+]([O-])c1ccc(Cl)cc1`, the compound was called inactive (in assay [8]; with CDK2 (gene 1017); in assay [9]; in assay [10]; in assay [11]; in assay [12]). Further, the call in assay [13], in assay [14], in assay [15], in assay [16], in [17] and in assay [18] was inactive. For the same compound, the compound was classed as inactive in assay [19].
